Assay outcomes (PubChem)
HSP90 inh: HSP90 inhibitors, primary screen, cell lysate, luminescence. Heat shock protein HSP 90 (rabbit reticulocyte lysate; luciferase refolding). Rabbit reticulocyte lysate, luciferase refolding luminescence, 3 h. inhibition, % at 5.6 µM. 0.91% of 290,000 active. AID 1789, 2009;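 active = inhibition above the screen-wide mean plus 3 SD, computed separately per campaign, cut at about 16% in these data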;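 note: inhibitors lower the luminescence because luciferase stays unfolded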
aSyn UTR inh: MLPCN primary screen, SNCA 5' untranslated region. alpha-synuclein 5'UTR reporter, inhibitor activity. inhibition, % (tested at 7.5 µM). 0.82% of 300,000 active; in the data active = inhibition above about 60%;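 note: H4 neuroglioblastoma cells stably carrying SNCA 5'UTR luciferase fusion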
C8 TRAIL sens: viability loss with TRAIL in NB7+C8 cells, primary screen, TRAIL sensitizer project, cell-based, ATPlite luminescence. 1% of 360,000 active. inhibition (viability loss, TRAIL sensitization), % at 10 µM;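 active = compounds causing at least 50% loss of cell viability in the single-dose screen, relative to plate controls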
TWEAK-Fn14 inh: inhibitors of TWEAK-Fn14 signaling, primary screen, luciferase reporter cells, uHTS; TWEAK-stimulated Fn14 reporter cells, luciferase luminescence, 8 h; inhibition, % at 10 µM; 2% of 360,000 active; AID 1159606, 2016; in the data active = inhibition above about 50%
TROY NFkB inh: inhibitors of TROY-driven NF-kB signaling, primary screen, Q293 LMP1-TROYcd cells, NF-kB luciferase, uHTS; Q293 LMP1-TROYcd NF-kB luciferase reporter, 4 h; AID 1347056, 2019; inhibition, % at 10 µM; 0.98% of 360,000 active;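 active = compounds whose plate-normalised and pattern-corrected inhibition of the luciferase reporter signal at the single screening dose is 50% or more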
HIF-2a inh: HIF-2a reporter inhibitors, primary screen, luminescence, 786-0 RCC cells; 786-0 RCC cells HIF-2a reporter, luciferase luminescence, overnight; inhibition, % at 18.8 µM; 0.72% of 360,000 active;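 active = inhibition of the luminescence signal of 40% or more relative to plate controls, in a single-dose primary screen at 18.75 µM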
Mdm2 MdmX conf: retested Mdm2-MdmX interaction blockers, confirmation, cell-based, luminescence, single concentration, set 2. inhibition, % at 8 µM. shares compounds with HIF-2a inh. 99% of 740 active. SaOS-2 split-luciferase Mdm2/MdmX complementation;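 active = mean inhibition of the luminescence signal across two replicates at or above 26 percent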
Target sequence (O15151 whole entry, looked up): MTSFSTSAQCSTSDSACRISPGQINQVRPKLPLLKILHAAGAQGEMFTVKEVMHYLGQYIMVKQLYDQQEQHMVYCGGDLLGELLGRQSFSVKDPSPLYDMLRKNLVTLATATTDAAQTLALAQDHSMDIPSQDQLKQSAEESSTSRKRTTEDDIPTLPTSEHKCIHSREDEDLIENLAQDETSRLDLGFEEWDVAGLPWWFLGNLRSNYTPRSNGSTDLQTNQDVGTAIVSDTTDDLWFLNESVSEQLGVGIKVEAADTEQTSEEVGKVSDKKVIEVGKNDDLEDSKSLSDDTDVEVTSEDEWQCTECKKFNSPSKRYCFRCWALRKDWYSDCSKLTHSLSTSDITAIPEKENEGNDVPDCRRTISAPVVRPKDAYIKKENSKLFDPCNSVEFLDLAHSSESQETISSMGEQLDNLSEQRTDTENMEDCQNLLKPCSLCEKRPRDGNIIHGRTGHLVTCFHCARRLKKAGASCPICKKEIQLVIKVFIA
Target sequence (Q00987 whole entry, looked up): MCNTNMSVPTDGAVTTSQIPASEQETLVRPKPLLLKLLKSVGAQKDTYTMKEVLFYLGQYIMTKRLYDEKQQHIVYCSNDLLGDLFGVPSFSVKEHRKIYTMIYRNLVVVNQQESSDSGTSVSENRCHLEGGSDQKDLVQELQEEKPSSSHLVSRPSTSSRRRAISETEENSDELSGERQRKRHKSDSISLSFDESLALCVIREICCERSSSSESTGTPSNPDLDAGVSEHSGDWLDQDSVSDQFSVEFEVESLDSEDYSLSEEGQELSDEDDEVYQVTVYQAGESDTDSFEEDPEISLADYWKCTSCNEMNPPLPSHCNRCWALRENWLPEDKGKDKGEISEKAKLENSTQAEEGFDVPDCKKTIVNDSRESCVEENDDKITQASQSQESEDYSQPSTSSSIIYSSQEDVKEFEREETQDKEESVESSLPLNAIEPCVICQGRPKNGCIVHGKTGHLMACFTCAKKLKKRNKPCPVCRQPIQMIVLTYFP
HIF-2a inh conf: HIF-2a reporter inhibitor retest, confirmation, luminescence, 786-0 RCC cells | shares compounds with HIF-2a inh | 56% of 1,800 active | inhibition, % at 18.8 µM | HIF-2a luciferase reporter luminescence, overnight;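 active = mean inhibition across four replicates of at least 40 percent at the single tested concentration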
HIF-1a cs: HIF-1a luciferase reporter signal reduction – MiaPaCa-2 cells, single concentration, counter-screen for HIF-2a inhibitor project, confirmation. shares compounds with HIF-2a inh. MiaPaCa-2 HIF-1a luciferase reporter, desferoxamine, overnight. inhibition, % at 18.8 µM. 72% of 1,800 active;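 active = mean inhibition of the reporter signal across four replicates at the single tested dose of 50% or more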
Numbers stand for hits; i = inactive; nt = no result shown. A selection: hits, their analogues and other compounds. The true share with any hit is near 3.9%.

SMILES	HSP90 inh	aSyn UTR inh	C8 TRAIL sens	TWEAK-Fn14 inh	TROY NFkB inh	HIF-2a inh	HIF-2a inh conf	HIF-1a cs	others
COc1cc(SC#N)ccc1N=Cc1c(C)[nH]n(-c2ccc(C)c(C)c2)c1=O	i	i	80.5	i	i	i	nt	nt	Mdm2 MdmX conf=98.5
COc1ccc(-n2nc(C#N)c(Cl)cc2=O)cc1	i	nt	i	95.8	60.6	91.0	nt	nt	Mdm2 MdmX conf=103.2
O=C(OCCO)c1c(C2=CCCCC2)oc2c1C(OCCO)CCC2 (stereo not drawn)	nt	nt	i	i	i	i	nt	nt
Cc1cccc(CN2CCN(C3CN(Cc4cn(Cc5ccc(F)cc5)nn4)S(=O)(=O)C3)CC2)c1 (stereo not drawn)	nt	nt	i	i	i	i	nt	nt
Cc1[nH]c2ccccc2c1C(=O)C(C)OC(=O)c1ccc(NC(=O)CC#N)cc1 (stereo not drawn)	nt	i	i	i	i	i	nt	nt
CN(C)c1ccc(-c2ccnc3c2CC(C)(C(=O)NCC2CCOCC2)O3)cc1 (stereo not drawn)	nt	nt	i	i	i	i	nt	nt
CNC[C@@H](CC1CCCCC1)NC[C@H](CC(C)C)NCCc1cccc(C(F)(F)F)c1	i	122	92	i	i	i	nt	nt	Mdm2 MdmX conf=103
Cc1c(C(=O)NCc2cccnc2)sc2nc(-c3ccccc3)cn12	i	i	i	i	i	i	nt	nt
CC1Cc2ccccc2N1c1ncnc(N)c1[N+](=O)[O-] (stereo not drawn)	i	69	i	93	68	i	nt	nt	Mdm2 MdmX conf=102
COc1cc(/C=C2\SC(=S)NC2=O)ccc1OS(=O)(=O)c1ccccc1	i	i	nt	nt	nt	nt	nt	nt
COc1ccc([N+](=O)[O-])c(S(=O)(=O)c2ccc(Cl)cc2)n1	i	i	i	97	66	60	75	62	Mdm2 MdmX conf=103
CC(=O)Nc1ccc(S(=O)(=O)N2CCSc3ccccc32)cc1	nt	nt	i	i	i	i	nt	nt
CC(CCN1CCN(CCO)CC1)c1ccccc1 (stereo not drawn)	i	i	i	i	i	i	nt	nt
CC(C)Nc1ncnc2c1ncn2[C@H]1CN(Cc2cccs2)C[C@@H](CO)O1	nt	nt	i	i	i	i	nt	nt
Cc1ccc(-n2nc3c(N4CCC(C(=O)NCc5ccccc5C)CC4)nnc(C)c3c2C)cc1	i	i	i	i	i	85	i	62
CCOc1cc(/C=C\[N+](=O)[O-])ccc1OCC(=O)Nc1ccccc1C	i	i	64	i	i	96	i	106	Mdm2 MdmX conf=100
COc1cc(C(=O)COC(=O)c2ccncc2)cc(OC)c1OC	nt	nt	i	i	i	i	nt	nt
CCc1ccc(C(=O)Cn2ncc(Cl)c(Cl)c2=O)cc1	i	i	97	79	i	96	i	104	Mdm2 MdmX conf=103
O=C1C=CC(=C(c2ccc(O)cc2)c2ccc(O)cc2)C=C1	nt	nt	i	i	i	85	81	107
CCOC(=O)Cc1csc(N/N=C\c2cccc(Br)c2)n1	i	i	i	i	i	i	nt	nt
O=C(Cn1ncc(Cl)c(Cl)c1=O)N1CCc2ccccc21	i	134.7	96.2	101.2	i	93.7	98.1	106.1
Cc1ccc(Cn2ncc(Cl)c(Cl)c2=O)cc1	i	i	91	65	i	98	i	98
CSc1ccc(NC(=O)C2(C)CCN2C(=O)c2ccccc2CCc2ccccc2)cc1 (stereo not drawn)	nt	nt	i	i	i	i	nt	nt
O=[N+]([O-])c1cccnc1S(=O)(=O)c1ccccc1	i	i	i	95	i	55	i	i	Mdm2 MdmX conf=102
CC(C)(C)n1nc(-c2ccc(F)cc2)c2c(N)ncnc21	i	70.9	i	i	i	43.3	45.2	i
SMILES	HSP90 inh	aSyn UTR inh	C8 TRAIL sens	TWEAK-Fn14 inh	TROY NFkB inh	HIF-2a inh	HIF-2a inh conf	HIF-1a cs	others
CC(C)C[C@H]1CNC(=O)C(=O)N1C[C@@H]1CCCN1C[C@H](CC(C)C)N1C[C@H](Cc2ccccc2)N(CCc2ccccc2)C(=O)C1=O	nt	nt	i	i	i	i	nt	nt
O=c1c(Cl)c(Cl)cnn1Cc1nnc(-c2ccc(Cl)cc2)o1	i	i	i	86	52	94	i	105
Oc1ccc(Nc2nc(-c3ccccc3)nc3ccccc23)cc1	i	i	i	i	i	i	nt	nt
O=C(C1CCC(Cn2c(=S)[nH]c3ccccc3c2=O)CC1)N1CCN(c2ccccc2)CC1 (stereo not drawn)	i	i	i	i	i	i	nt	nt
COc1cccc(C(NC(C)=O)c2nc(-c3ccc(F)cc3OC)cs2)c1 (stereo not drawn)	nt	nt	i	i	i	i	nt	nt
CCCCCCCCN1C(=O)[C@H](CC(=O)NCCCOC)C[C@@]2(C(=O)OC)CCCCC=C12	nt	nt	i	i	i	i	nt	nt
CCOc1cc(/C=N/NC(N)=O)cc(Br)c1OCC(=O)Nc1ccccc1C	i	i	i	i	i	40	i	66
COc1cccc(-c2nc(NCC3CCCO3)c3ccccc3n2)c1O (stereo not drawn)	i	i	i	i	i	i	nt	nt
CO[C@H]1CN(C)C(=O)c2ccc(NC(=O)c3ccc4c(c3)OCO4)cc2OC[C@H](C)N(CC2CC2)C[C@@H]1C	nt	nt	i	nt	nt	i	nt	nt
CC(C)(C)C(=O)Nc1nc(-c2ccc3c(c2)OCO3)cs1	i	i	i	i	i	i	nt	nt
COc1cccc(Cn2nc3c4cc(F)ccc4n(Cc4ccc(F)cc4)cc-3c2=O)c1	i	i	i	i	i	i	nt	nt
Cn1c(CO)c(-c2ccccc2)c2cc([N+](=O)[O-])ccc21	i	i	i	i	i	i	nt	nt
COc1ccc(C(=O)N/N=C/c2cc(Br)ccc2O)cc1OC	i	i	i	i	i	i	nt	nt
CC(=O)Nc1ccc(S(=O)(=O)NCCC(=O)NCCCc2ccccc2)cc1	nt	nt	i	i	i	i	nt	nt
c1csc(C2=Nn3c(nnc3-c3ccncc3)SC2)c1	i	i	i	69	i	i	nt	nt	Mdm2 MdmX conf=93
O=S(=O)(CC(CN1CCCC1)N1CCCC1)c1ccc2ccccc2c1 (stereo not drawn)	i	i	i	i	i	i	nt	nt	Mdm2 MdmX conf=103
COC(=O)CCCn1cc(CN2CC(N3CCN(Cc4ccccc4F)CC3)CS2(=O)=O)nn1 (stereo not drawn)	nt	nt	i	i	i	i	nt	nt
CCOc1ccc(N2C(=O)/C(=C/c3cc(OC)c(OC)c(OC)c3)N(CC(=O)OC)C2=S)cc1	i	i	i	i	i	48	i	i
CC(=NNC(=S)Nc1ccccc1)c1ccccn1	nt	nt	i	i	i	71	i	i
COC(=O)c1cc(=O)n(Cc2ccc(OC)c(OC)c2)c(=Nc2ccc(F)cc2)s1	i	i	i	65.1	i	70.0	68.2	102.1
